We go through 40 compounds from PubChem BioAssay (NCATS).

Records with an inconclusive call do not appear. The source made the active and inactive calls. Calls come from the whole dose curve; as a rule, active = well fitted inhibition curve with a large enough effect in the repeat runs; inconclusive = weak or mixed curves; inactive = flat fitted curve, though single readings scatter.
% is set by controls: 0 for no effect and ±100 for the full control effect; potency is the fitted concentration of half-maximal effect.

Sequence of Cytochrome P450 2D6 (Homo sapiens) (P10635 whole entry, looked up): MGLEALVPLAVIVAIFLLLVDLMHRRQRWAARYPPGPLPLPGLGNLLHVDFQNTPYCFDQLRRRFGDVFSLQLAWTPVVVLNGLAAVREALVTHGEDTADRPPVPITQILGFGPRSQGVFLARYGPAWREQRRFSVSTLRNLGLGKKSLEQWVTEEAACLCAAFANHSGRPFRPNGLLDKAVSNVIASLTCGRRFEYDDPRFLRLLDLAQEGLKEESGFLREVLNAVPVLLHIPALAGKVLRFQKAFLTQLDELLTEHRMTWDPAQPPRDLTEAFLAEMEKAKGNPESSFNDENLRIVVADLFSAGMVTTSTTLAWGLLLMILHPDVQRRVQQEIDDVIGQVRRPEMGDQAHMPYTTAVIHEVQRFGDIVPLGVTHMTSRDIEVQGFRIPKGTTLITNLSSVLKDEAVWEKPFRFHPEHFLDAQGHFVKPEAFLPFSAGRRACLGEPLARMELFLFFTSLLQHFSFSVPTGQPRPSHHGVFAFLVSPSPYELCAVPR

The experiment concerns the target Cytochrome P450 2D6 (Homo sapiens) (UniProt P10635). The experiment can be described thus: Cytochrome P450 family 2 subfamily D member 6 (CYP2D6) small molecule antagonists: luciferase biochemical (cell-free) qHTS assay (AID 1645840). Note: nearly all actives have a fitted effect of over 55% in size. As to conditions: P450-Glo CYP2D6 enzyme, luciferin luminescence, 1 h; series mostly up to 57.4 µM; activity change, negative = inhibition: at the top concentration. As for the experimental part:
National Center for Advancing Translational Sciences [NCATS] Assay Overview: Cytochrome P450 (CYP) enzymes are membrane-bound hemeproteins that play a key role in metabolism of drugs and xenobiotics. Assaying the effect of chemicals on CYP isozymes is useful to minimize the adverse drug reactions and toxicities in drug development process. Chemical compounds were tested for their effect on CYP enzyme activities by using P450-Glo (TM) screening systems (Promega Corporation, Madison, WI). These systems provide a luminescent method containing proluciferin substrates and are converted to luciferin products by CYP isozymes. The luciferin products formed are detected with a luciferin detection reagent, and the amount of light produced is proportional to CYP activity. P450-Glo (TM) CYP2D6 screening system (Catalog. No. V9890) was used to detect the compounds that interfere in CYP2D6 activity.
Assay Protocol Summary: Two ul of enzyme-substrate mix was dispensed into medium binding white/solid 1536-well plates (Greiner Bio-One North America Inc., Monroe, NC) using a Flying Reagent Dispenser (FRD, Aurora Discovery, San Diego, CA). […] The assay plates were incubated at room temperature for 10 min. Then 2 ul of NADPH regeneration solution was added to each well of the assay plates using an FRD and incubated at room temperature for 1 h. The reaction was stopped by adding 4 ul of detection reagent using an FRD and after 20 min incubation at room temperature, the luminescence signal was measured using a ViewLux plate reader (Perkin Elmer, Shelton, CT). Data were expressed as relative luminescence units.
In general terms: qHTS replaces the single test concentration by a dilution series.
For the compound `CC1(C)CC(NC(=O)C(=O)Nc2ccc(Br)cc2)CC(C)(C)N1`, the “activity change, negative = inhibition” value is -8.21% (inactive). Take `C[C@H]1Oc2cc(cnc2N)-c2c(nn(C)c2C#N)CN(C)C(=O)c2ccc(F)cc21`: the “activity change, negative = inhibition” value is -13.6% (inactive). `CS(=O)(=O)N1CCC(NC(=O)c2[nH]ncc2NC(=O)c2c(Cl)cccc2Cl)CC1`: the “activity change, negative = inhibition” value was -1.22% (inactive). As for `Cc1cnc(NC(=O)Nc2cc(Br)c(C)cc2OCC2CNCCO2)cn1` (stereo not given), the Potency is 12 µM (active). Turning to `Cn1cc(S(=O)(=O)c2ccc(Cl)cc2)c2cccc(N3CCNCC3)c21`, the Potency was 13.5 µM (active).

Turning to `Cn1cc(-c2ccc3nnc(Sc4ccc5nn(C)cc5c4)n3n2)cn1`, the “activity change, negative = inhibition” value was -7.54% (inactive). For `COc1cc2c(cc1OC)-c1[nH]nc(Nc3cccc(F)c3)c1C2`, the Potency is 21.3 µM (active). With `CC(C)(F)C[C@@H](N[C@@H](c1ccc(-c2ccc(S(C)(=O)=O)cc2)cc1)C(F)(F)F)C(=O)NC1(C#N)CC1`, the Potency is 2.68 µM (active). For `CC(C)[C@@H]1C(=O)N(S(C)(=O)=O)[C@@H]2CCN(C(=O)/C=C/CN3CCCCC3)[C@H]21`, the “activity change, negative = inhibition” value is 0.801% (inactive). On to `CC(C)(C(=O)NCC(F)(F)C(F)(F)F)C(=O)NC1C(=O)Nc2ccccc2-c2ccccc21` (stereo not given), for which the Potency is 10.7 µM (active). In the case of `COc1cccc(C(=O)N2CCN(C(=O)COc3cccc(C)c3)CC2)c1OC`, the “activity change, negative = inhibition” value is 5.33% (inactive). Same read-out and setting: with `CCOc1cc(CC(=O)NC(CC(C)C)c2ccccc2N2CCCCC2)ccc1C(=O)O` (stereo not given) the figure was 0.939% (inactive).

For `Cc1ccc(N)cc1O`, the Potency is 2.45 µM (active). For `CCCCc1ccc(C(=O)Nc2cc(-c3ccc(Cl)cc3)nn2-c2ccc(Cl)cc2)cc1`, the “activity change, negative = inhibition” value was 2.38% (inactive).

Consider `C[C@@H](O)[C@H](NC(=O)c1ccc(C#Cc2ccc(CN3CCOCC3)cc2)cc1)C(=O)NO`, for which the “activity change, negative = inhibition” value was 10.9% (inactive). In the case of `CC(Cc1cc2c(c(C(N)=O)c1)N(CCCO)CC2)NCCOc1ccccc1OCC(F)(F)F` (stereo not given), the Potency was 7.56 µM (active).

In the case of `CCOc1cc(N2CCC(O)CC2)ccc1Nc1ncc2c(n1)N(C1CCCC1)CCC(=O)N2C`, the “activity change, negative = inhibition” value is 0.0734% (inactive). As for `COc1ccccc1Oc1ccc(N(Cc2cccnc2)S(=O)(=O)CC(F)(F)F)cc1`, the Potency is 13.5 µM (active). As for `N#Cc1cc(F)cc(-c2nc(-c3ccccn3)no2)c1`, the Potency is 10.7 µM (active).

With `O=C(Nc1ccc(S(=O)(=O)Nc2ccccc2Cl)c(Cl)c1)c1ccccn1`, the “activity change, negative = inhibition” value was 0.805% (inactive). Still for that read-out and setting: as for `CC(=O)N1CCN(C(=O)Cc2ccc(Nc3ncc(F)c(Nc4ccc(C(=O)Nc5ccccc5Cl)cc4)n3)cc2)CC1`, the figure is -21.4% (inactive). As to `COc1cc(N2CCOCC2)ccc1Nc1ncc(Cl)c(Nc2ccccc2NS(C)(=O)=O)n1`, the Potency is 15.1 µM (active). Regarding `O=C(O)[C@@H]1C[C@H]2C[C@@H](CCc3nn[nH]n3)CC[C@H]2CN1`, the “activity change, negative = inhibition” value is 1.85% (inactive). `COC(C(=O)N1Cc2[nH]nc(NC(=O)c3ccc(N4CCN(C)CC4)cc3)c2C1)c1ccccc1` (stereo not given): the “activity change, negative = inhibition” value was 5.23% (inactive). As for `COc1cccc(Nc2ncnn3ccc(CN4CC[C@@H](N)[C@H](O)C4)c23)c1`, the Potency was 9.52 µM (active).

Turning to `Cc1cccc2c1NC(=O)C2(c1ccc(O)cc1)c1ccc(O)cc1`, the Potency was 26.8 µM (active).

In the case of `C[C@H](C(=O)NC1CCCC1)N(C(=O)Cn1nnc(-c2ccc3c(c2)OCO3)n1)C1CCCCC1`, the Potency is 19 µM (active). For the compound `COc1cccc(-c2cc(NCc3ccc4c(c3)OCO4)nc(N)n2)c1`, the Potency is 0.756 µM (active). Turning to `Cc1ccc(C(=O)Nc2noc3ccccc23)cc1`, the Potency was 7.56 µM (active). On to `O=C(O)c1ccccc1NC(=O)N1CCC(c2ccccc2C(F)(F)F)CC1`, for which the “activity change, negative = inhibition” value is -26.8% (inactive). Same read-out and setting: as for `CN(C)C/C=C/C(=O)Nc1cc2c(Nc3ccc(F)c(Cl)c3)ncnc2cc1OC1CCOC1` (stereo not given), the figure is -3.41% (inactive). As to `Cc1cc(C)c2c(N)c(C(=O)NCc3ccc(Cl)cc3)sc2n1`, the Potency is 13.5 µM (active).

Take `Cc1cc(OCc2nnc(SC3CCCC3)n2-c2cccnc2)ccc1-c1ccc(S(C)(=O)=O)cc1`: the “activity change, negative = inhibition” value is -5.12% (inactive).

`CSc1ccc(C(=O)N[C@@H]2CCCC[C@@H]2NC(=O)CNC(=O)c2cc(C(F)(F)F)ccc2NC(=O)NC(C)C)cc1`: the Potency is 9.52 µM (active). Turning to `O=C(COc1cccc2c(=O)[nH]ccc12)c1ccccc1`, the “activity change, negative = inhibition” value is -22.4% (inactive). As to `COc1cc2ncnc(Nc3ccc(F)c(Cl)c3)c2cc1NC(=O)/C=C/CN1CCCCC1`, the Potency was 0.0477 µM (active). For `c1ccc(-c2csc(N3CCOCC3)n2)cc1`, the “activity change, negative = inhibition” value was -1.8% (inactive). Consider `COc1cc(O)c([C@@H](CC(=O)N2CC(C)CC(C)C2)c2ccc3c(c2)OCO3)c(OC)c1` (stereo not given in full), for which the Potency was 19 µM (active). Regarding `CC(C)c1nc(-c2ccc(NC(=O)Nc3cccc(C(F)(F)F)c3)c3ccccc23)c2c(N)nccn12`, the Potency was 0.0674 µM (active).

Turning to `CC(C)(C)OC(=O)N1CCC(OCc2nc(-c3ccncc3)no2)CC1`, the “activity change, negative = inhibition” value is -9.46% (inactive).
